Source: PubChem BioAssay AID1347072 (National Center for Advancing Translational Sciences (NCATS), 2019)
Out of some 44,000 compounds screened, fewer than 10 were called active. Not shown: some 2% with an inconclusive outcome. Calls follow the shape of the dose curve; as a rule, active = well fitted curve in the direction sought with a large enough effect; inconclusive = small, poorly fitted or top-dose-only effect, or another doubt; inactive = no such curve, though single readings can be large or run the other way. A selection follows.

What follows are compounds tested against Galactokinase (Homo sapiens) (UniProt P51570) (assay: qHTS Assay for Inhibitors of Human Galactokinase (GALK): NCGC Sytravon Library Screen). Settings: recombinant GALK, Kinase-Glo ATP luminescence, 1 h; series mostly up to 57.5 µM; activity, negative = inhibition: at the top concentration.
Excerpt: Inherited deficiency of galactose-1-phosphate uridyltransferase (GALT) can result in a potentially lethal disorder called Classic Galactosemia (OMIM 230400). Several lines of evidence indicate that an elevated level of galactose-1-phosphate (gal-1-p), the product of galactokinase (GALK), is a major, if not sole, pathogenic mechanism in patients with classic galactosemia. Therefore, finding inhibitors of GALK is a potential novel therapy for this inherent metabolic disease and is the long term goal of this project. This screen is run against the NCGC Sytravon compound library collection. GALK (provided by Kent Lai) was assayed using ATP and D-(+)-Galactose (Sigma-Aldrich cat# G0750) as substrates. Promega Kinase-Glo Plus technology was used to detect kinase activity. Reactions with and without GALK were used as negative and positive controls together with Protein Tyrosine Phosphatase CD45 inhibitor (EMD Bioscience cat# 540215) which is shown to inhibit GALK activity. Decrease in activity corresponds to inhibition of the enzyme is the desired outcome for this assay. NIH Molecular Libraries Probe Production Network [MLPCN] NIH Chemical Genomics Center [NCGC] Grant: R03 MH085689-01 PI Name: Kent Lai Ph.D., University of Utah
NCGC Assay Protocol Summary: Three uL/well of ATP-buffer solution (35 uM ATP, 20mM HEPES pH8.0, 5 mM MgCl2, 60 mM NaCl, 1 mM DTT, 0.01% BSA final concentration) was dispensed into 1536-well, assay plates (Greiner, solid white medium-binding plates) with Aurora Discovery BioRAPTR Flying Reagent Dispenser (FRD; Beckton-Dickenson). Compound solution (23 nL) was transferred to the assay plate using the Kalypsys 1536-pin tool. One uL/well GALK-galactose solution (5 nM GALK, 100 uM galactose, 20 mM HEPES pH8.0, 5 mM MgCl2, 60 mM NaCl, 1 mM DTT, 0.01% BSA final concentration) was then added using the FRD yielding a total kinase reaction volume of 4 uL/ well. After 1 hour of room temperature incubation, 4 uL Kinase-Glo Plus reagent was added for a final assay volume of 8 uL/ well. Luminescence was detected with the ViewLux plate reader (Perkin Elmer, Waltham, MA) after 10 min incubation using a 1 sec exposure time and 2x binning.
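Also: plate controls were full GALK reaction for no effect and reaction lacking GALK for full effect.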

Galactokinase (Homo sapiens), sequence (P51570 whole entry, looked up): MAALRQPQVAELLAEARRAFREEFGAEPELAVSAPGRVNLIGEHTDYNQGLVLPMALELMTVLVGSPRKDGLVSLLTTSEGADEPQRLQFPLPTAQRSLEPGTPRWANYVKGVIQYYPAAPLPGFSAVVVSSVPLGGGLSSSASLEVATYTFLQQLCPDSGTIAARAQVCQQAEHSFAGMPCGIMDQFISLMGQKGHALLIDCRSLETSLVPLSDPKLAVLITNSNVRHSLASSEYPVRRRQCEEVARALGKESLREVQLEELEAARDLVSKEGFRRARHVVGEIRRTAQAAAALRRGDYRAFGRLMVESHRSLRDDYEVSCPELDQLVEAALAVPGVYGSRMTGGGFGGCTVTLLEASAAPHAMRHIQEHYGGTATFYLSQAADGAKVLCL

activity, negative = inhibition, inactive:
O=S(=O)(NCC(c1ccco1)N1CCOCC1)c1cc(F)ccc1F (stereo unspecified) -5.26%, COc1ccc(-c2nc(C)c(CCNC(=O)c3ccc(C(F)(F)F)cc3)s2)cc1OC -7.93%, CCOC(=O)c1cccc(NC(=O)C(Cc2ccccc2)NS(=O)(=O)c2cccc3nsnc23)c1 (stereo unspecified) 7.9%, Cc1ccccc1Nc1nn2c(=O)c3ccc(C(=O)NCCc4ccc(Cl)cc4)cc3nc2s1 0.366%, CCOc1ccc(C(=O)N2CCN(CCc3ccccn3)CC2)cc1 0.691%, COc1ccccc1CNCc1ccc(C(=O)O)s1 -3.41%, COc1ccccc1CNC(=O)c1ccccc1NC(=O)c1nsc2ccccc12 -9.67%, Cc1sc2ncn(CC(=O)N3CCN(c4ccc(F)cc4)CC3)c(=O)c2c1S(=O)(=O)N1CCN(c2ncccn2)CC1 0.246%, COc1ccc(OC)c(NC(=O)/C=C/c2ccc(C)o2)c1 2.78%, Cc1ccc(CNC(=O)CCC(=O)N2Cc3ccccc3Oc3ncccc32)cc1 -0.764%, Cc1nn(CC(=O)NCCc2ccccc2)c(=O)c2c1sc1ccccc12 -10.7%, COc1ccc(OC)c(NC(=O)CN2CCCN(Cc3cc(C)ccc3C)S2(=O)=O)c1 1.05%, O=C(NCCCN1CCN(c2cccc(Cl)c2)CC1)c1nnc(Cc2ccc(F)cc2Cl)o1 0.501%, CC1=C(c2ccc(C)c(C)c2)S(=O)(=O)NC1=NCc1ccccc1Cl 3.69%, COc1ccc(S(=O)(=O)NCCc2cc3ccc(C)c(C)c3[nH]c2=O)cc1 1.2%, CCc1cccc(C)c1Nc1c(-c2ccc(N(C)C)cc2)nc2ncccn12 1.49%, COc1ccc(NC(=O)Cn2c(=O)n(Cc3ccc(C(=O)NCc4ccccc4Cl)cc3)c(=O)c3ccccc32)cc1 1.58%, CCC(=O)Nc1ccc2nc(SCC(=O)N3CCc4ccccc43)sc2c1 1.4%, Cc1ccc(-n2c3nc(=O)[nH]c(=O)c-3cc3c(Cl)cccc32)cc1 -0.166%, Cc1ccc(SCC(=O)Nc2ccc3oc(-c4ccccc4C)nc3c2)cc1 -12.2%, COc1ccc(NC(=O)CSc2nc3ccccc3n2CC(=O)N2CCCCC2C)cc1 (stereo unspecified) -1.23%, CCOc1ccc(CCNC(=O)CSc2cc(=O)n(C)c3ccc(Cl)cc23)cc1OCC 0.0807%, O=C(Cn1c(=O)n(Cc2ccccc2)c(=O)c2sc3ccccc3c21)Nc1ccccc1F 5.92%, Cc1cccc2c(=O)cc(CSc3ccccc3NC(=O)C(C)C)[nH]c12 -0.731%, COc1cc(OC)c(OC)cc1/C=C/c1nc2cc3ccccc3cc2c(=O)n1-c1ccc(F)c(Cl)c1 -0.852%, Cc1ccc(C(=O)Nc2nc(-c3ccccc3)ns2)cc1 0.054%, Cc1ccc(C)c(Cn2c(=O)n(CCC(=O)NCc3ccc4c(c3)OCO4)c(=O)c3sccc32)c1 -5.4%, Cc1ccc(CNS(=O)(=O)c2ccc(C(=O)N(C)C)s2)cc1 2.1%, O=C(NCc1ccc2c(c1)CCN2C(=O)c1ccccc1)Nc1cc(F)ccc1F -8.63%, CN(C(=O)CSc1nc2ccccc2n1Cc1ccccc1C#N)c1ccccc1 -3.63%, CCCn1c2ccccc2c2cnn(CC(=O)NCC3CCN(Cc4ccc(C)cc4)CC3)c(=O)c21 0.1%, COc1ccc(-c2noc(CSc3nnc(-c4ccccc4)n3-c3ccc(F)cc3)n2)c(OC)c1 3.13%, Cc1nnc(NC(=O)CSc2nc3c([nH]c4ccccc43)c(=O)n2-c2cccc(Cl)c2)s1 -7.52%, CCOc1ccc(CCNC(=O)c2cc3c(=O)n(C)c4ccccc4c3n2C)cc1 1.83%, O=C(CSc1nc2c(c(=O)[nH]1)CN(Cc1ccc(F)cc1)CC2)Nc1ccccc1Cl 3.32%, O=C(Cc1ccc(Cl)cc1)NCC(c1cccs1)S(=O)(=O)c1ccc(Cl)cc1 (stereo unspecified) 0.239%, O=C(Nc1ccc(Br)cc1)c1ccc(Br)c(S(=O)(=O)NCc2ccccc2)c1 0.305%, Cc1ccc(-c2cn3c(n2)sc2cc(C(=O)NCc4cccs4)ccc23)c(C)c1 4.3%, CCc1ccccc1NC(=O)c1ccc(F)c(S(=O)(=O)NC2CCCCCC2)c1 1.07%, CCc1cccc(NC(=O)CSc2nccn2C)c1 -2.55%, COc1ccc(CCNc2ncnc3c2cnn3-c2ccc(C)cc2)cc1 0.59%, Cc1cccc(-c2nc(SCc3ccc(Br)cc3)n3[nH]c(=O)cc3n2)c1 4.56%, CC(CCCc1ccccc1)NC(=O)c1nn(-c2ccc(Cl)cc2)nc1CO (stereo unspecified) 2.68%, COc1ccc(CNc2nc(-c3ccc(Cl)cc3)cc(C(F)(F)F)n2)cc1 -1.42%, CCn1cc(CCC(=O)NCc2ccc(F)cc2)c2ccccc21 3.15%, CCN(c1ccc(Cl)cc1)S(=O)(=O)c1nnc(NC(=O)c2ccco2)s1 1.43%, CCc1nn(CC(=O)Nc2cccc(C)c2C)c(=O)c2cc3sccc3n12 -10.4%, Cc1c(Cl)cccc1NC(=O)C1CCCN(C(=O)c2cnn(-c3ccccc3)c2-n2cccc2)C1 (stereo unspecified) 5.36%, CCc1ccccc1OCCSc1nc(-c2cccs2)nc2cc(=O)[nH]n12 -3.94%, COc1ccc2cc(-c3nc(Cl)c4c5c(sc4n3)CC(C)CC5)c(=O)oc2c1 (stereo unspecified) 7.47%, Cc1ccc2cccc(NC(=O)C(C)Oc3ccc(C)c(C)c3)c2n1 (stereo unspecified) 2.77%, CCCCc1nn2c(=O)cc(COC(=O)c3ccccc3NC(=O)C(C)(C)C)nc2s1 0.0179%, O=C(CSc1nc(=O)[nH]c2c1CCCC2)Nc1cc(C(F)(F)F)ccc1Cl -1.93%, CC(NC(=O)c1cc2c(=O)n3ccccc3nc2n(C(C)C)c1=N)c1ccccc1 (stereo unspecified) 16.3%, COc1ccccc1CNS(=O)(=O)c1cc(Br)cc2c1N(C(C)=O)C(C)C2 (stereo unspecified) -5.64%, Cn1c(=O)cc(OCC(=O)N2CCN(c3ccccc3F)CC2)c2ccccc21 0.123%, COc1ccc(CNC(=O)CCc2c(C)nn(-c3ccc(N4CCCC4)nn3)c2C)cc1 -0.105%, O=S(=O)(NCCS(=O)(=O)N1CCN(c2ccccc2)CC1)c1ccc(Cl)cc1 2.24%, CCCN1CCN(CCCNC(=O)c2ccc3nc(Cc4ccccc4)oc3c2)CC1 -0.181%, CCN(Cc1ccccc1)C(=O)c1cn(-c2cccc(OC)c2)c(=O)c2ccccc12 0.495%, COc1ccc(NS(=O)(=O)c2cc3c4c(c2)CC(=O)N4CCC3)cc1Cl 0.222%, CC(=O)N1CCCc2ccc(NS(=O)(=O)c3ccc(F)cc3F)cc21 0.29%, CCc1nc(-c2cc(S(=O)(=O)N3CCN(c4ccc(OC)cc4)CC3)ccc2OC)no1 3.93%, Cc1ccc(NC(=O)Cn2c(=O)n(-c3ccccc3)c(=O)c3c4c(sc32)CCCC4)cc1 6.16%, COc1cccc(CNC(=O)CN2C(=O)CCc3cc(S(=O)(=O)N4CCOCC4)ccc32)c1 -0.942%, C#CCOc1ccc(C2CC(=O)Nc3c2c(C)nn3-c2nc(C)cc(C)n2)cc1 (stereo unspecified) -0.329%, Cc1cccc(NC(c2cccc(F)c2)c2ccc3ccc(C)nc3c2O)n1 (stereo unspecified) -1.92%, O=C(CCS(=O)(=O)c1cc(Br)cc2c1N(C(=O)C1CC1)CC2)Nc1ccc(Br)cc1F 1.92%, CCOC(=O)c1ccc(N2C(=O)c3n[nH]c(-c4ccco4)c3C2c2ccc(O)cc2)cc1 (stereo unspecified) 0.26%, O=C(CC1Oc2ccc(Cl)cc2NC1=O)NCc1ccccc1 (stereo unspecified) -9.65%, COc1ccc(-n2c(C)nc3c(cnn3-c3ccc(F)cc3)c2=O)cc1 6.98%, COc1ccc(CCN2C(=O)N(c3cccc(OC)c3)C(=O)C2CC(=O)Nc2ccccc2)cc1 (stereo unspecified) 4.98%, COc1ccc(CCNC(=O)CCc2c(C)nc3c(c(C)nn3-c3ccc(C)c(C)c3)c2C)c(OC)c1OC -1.7%, O=C1CCCc2cc(S(=O)(=O)N3CCCC(C(=O)NCc4ccccc4)C3)ccc2N1 (stereo unspecified) 0.641%, COc1ccccc1NC(=O)CSc1oc(-c2ccco2)nc1S(=O)(=O)c1ccc(Br)cc1 -0.198%, O=C(CSc1cn(CC(=O)N2CCOCC2)c2ccccc12)Nc1ccccc1 -10.9%, CCCNc1ncnc2c1c(-c1ccccc1)cn2-c1ccc(OCC)cc1 -0.973%, COc1cccc(CNC(=O)c2ccc3c(c2)sc2nc(-c4cccc(OC)c4)cn23)c1 1.05%, COc1ccc(NC(=O)N2CCCn3nc(C)cc32)cc1OC 1.03%, CC(C)c1ccc(NC(=O)Cn2c3ncccc3c(=O)n2-c2ccccc2)cc1 -0.715%, Cc1cn(C)c(CC(=O)NCc2ccc(Cl)cc2)c1C(=O)O -2.28%, O=C(NCc1ccccc1)C1CCN(S(=O)(=O)c2ccc3[nH]c(=O)ccc3c2)CC1 2.14%, Cc1cc(C)c(NC(=O)CCc2c(C)nc3c(c(C)nn3C(C)(C)C)c2C)c(C)c1 0.89%, CCOC(=O)c1ccc(NC(=O)CSc2nc3c([nH]c4ccccc43)c(=O)n2C)cc1 -9.08%, COc1cccc(NC(=O)c2csnn2)c1 -5.21%, CCc1nc2c(cnn2-c2ccc(C)cc2)c(=O)n1-c1ccc(C)cc1 8.26%, CCC1(C)CC(=O)c2c(ccc3oc(C(=O)Nc4ccc(C(C)=O)cc4)c(C)c23)O1 (stereo unspecified) -4.05%, COc1ccc2oc(-c3ccc(C)c(NC(=O)c4sc5ccccc5c4Cl)c3)nc2c1 -14.9%, CCOC(=O)Cn1c(=O)n(-c2ccccc2OC)c2nc(-c3cccc(F)c3)nc(C(N)=O)c21 0.826%, Cc1ccc(NC(=O)c2cn3c4c(ccc(Cl)c4c2=O)OC(C)C3)cc1C (stereo unspecified) -3.8%, CCCCS(=O)(=O)c1oc(-c2cccs2)nc1S(=O)(=O)c1ccccc1 3.76%, O=C(CSc1ncc(CO)n1Cc1ccc(F)cc1)NCc1ccco1 -0.478%, CNc1ccc(-c2nc(-c3ccccc3C)no2)cc1[N+](=O)[O-] -1.05%, CCc1ccccc1NC(=O)Cn1c(=O)n(-c2cccc(C)c2)c(=O)c2c1c1cc(OC)ccc1n2C 3.81%, CCOC(=O)c1c(S(=O)(=O)N2CCCC(C(=O)NCc3cccc(C)c3)C2)c(C)n(C)c1C (stereo unspecified) 3.27%, CCOc1ccccc1NC(=O)c1ccc2c(c1)CCN2S(=O)(=O)c1ccc(C)cc1 2.78%
